The source made the active and inactive calls. Rule for the calls: active = hit-call score of the fitted dose curve at least 0.9, where 1 is the maximum; inactive = score below 0.9.
Legend:
[1] = ATG_CRE_CIS: Attagene CIS-FACTORIAL HepG2 Assay for human cAMP Responsive Element (CRE) binding protein 3 (AID 2282926); conditions: HepG2 CRE cis-reporter, Attagene multiplexed mRNA; actives raise or lower the signal
Summary of the method: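 Endogenous transcription factor activity read via CRE-regulated reporter transcripts in transfected HepG2 cells. After 24 h exposure, RNA was reverse-transcribed, amplified, fluorescently labelled and sized by capillary electrophoresis; gain or loss fitted against DMSO.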

[2] = molecular target: CCAAT/enhancer-binding protein beta (Homo sapiens) (UniProt P17676); assay: ATG_C_EBP_CIS: Attagene CIS-FACTORIAL HepG2 Assay for human CCAAT/Enhancer Binding Protein (C/EBP) beta (AID 2282927); conditions: HepG2 Attagene cis-factorial transcription factor reporter; actives raise or lower the signal
Summary of the method: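 Endogenous C/EBPb-driven reporter transcripts measured in transfected human HepG2 cells at 24 h via RT-PCR and capillary electrophoresis of labelled fragments. Activity fitted in both directions relative to DMSO baseline.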

[3] = ATG_CMV_CIS: Attagene CIS-FACTORIAL HepG2 Assay for human CMV (Internal Marker) (AID 2282928); conditions: HepG2 CMV promoter reporter, transcription factor profiling; actives raise or lower the signal;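 note: endpoint acts as a background internal control marker rather than a target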
Summary of the method: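 Readout: fluorescent reporter cDNA fragments separated by capillary electrophoresis after RT-PCR and HpaI cut. Cells: HepG2 carrying transfected cis-promoter reporter constructs, dosed 24 h. Endpoint serves as background internal-marker control, fit bidirectionally versus DMSO.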

[4] = ATG_DR4_LXR_CIS: Attagene CIS-FACTORIAL HepG2 Assay for human Liver X Receptor (LXR), DR4 submotif (AID 2282929); conditions: HepG2 Attagene DR4 cis-reporter, mRNA transcription; actives raise or lower the signal
Summary of the method: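 DR4 cis-reporter in HepG2, 24 h exposure. Detection: RT-PCR, 6-FAM labelling, CE fragment analysis. Endpoint fitted bidirectionally, DMSO = baseline.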

[5] = molecular target: Aryl hydrocarbon receptor (Homo sapiens) (UniProt P35869); assay: ATG_Ahr_CIS: Attagene CIS-FACTORIAL HepG2 Assay for human Aryl Hydrocarbon Receptor (Ahr) (AID 2282930); conditions: HepG2 AhR cis-factorial reporter transcription; actives raise or lower the signal
Summary of the method: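 Reporter mRNA levels, quantified by RT-PCR and fluorescent capillary electrophoresis, reflect endogenous AhR transcriptional activity in HepG2 cells carrying transfected cis-promoter reporter constructs. Readout at 24 h post-dose; gain or loss fitted against DMSO baseline.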

[6] = ATG_AP_1_CIS: Attagene CIS-FACTORIAL HepG2 Assay for human Activator Protein 1 (AP-1) (AID 2282931); conditions: HepG2 Attagene cis-factorial AP-1 reporter mRNA; actives raise or lower the signal
Summary of the method: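 Cis-regulated reporter units transiently expressed in HepG2 report endogenous transcription-factor activity. Signal: reporter mRNA at 24 h, via RT-PCR and fluorescent capillary electrophoresis. Endpoint derived by bidirectional fitting, DMSO as negative control.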

[7] = ATG_AP_2_CIS: Attagene CIS-FACTORIAL HepG2 Assay for human Activator Protein 2 (AP-2) (AID 2282932); conditions: HepG2 AP-2 cis-reporter, Attagene transcription factor profiling; actives raise or lower the signal
Summary of the method: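 Transiently transfected HepG2 cells are exposed to chemical for 24 h. Reporter transcripts are then measured as fluorescence following RT-PCR and capillary separation, and gain- or loss-of-signal is fitted relative to DMSO.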

[8] = ATG_BRE_CIS: Attagene CIS-FACTORIAL HepG2 Assay for human Bone Morphogenetic Protein (BMP) Response Element (BRE) (AID 2282933); conditions: HepG2 BMP response element reporter, Attagene transcription factor profiling; actives raise or lower the signal
Summary of the method: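 A HepG2 multiplex reporter system measured inducible reporter mRNA 24 h post-dosing. Detection: RT-PCR, 6-FAM primer extension, HpaI digestion, capillary electrophoresis. Activity fitted bidirectionally relative to DMSO.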

[9] = molecular target: Retinoic acid receptor alpha (Homo sapiens) (UniProt P10276); assay: ATG_DR5_RAR_CIS: Attagene CIS-FACTORIAL HepG2 Assay for human Retinoic Acid Receptor Alpha (RARE), DR5 submotif (AID 2282934); conditions: HepG2 Attagene cis-factorial RARE DR5 reporter, mRNA; actives raise or lower the signal
Summary of the method: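 Reporter transcripts from a DR5-regulated unit, measured via RT-PCR plus capillary electrophoresis, reflect endogenous RAR activity in transiently transfected human HepG2 liver cells. Exposure lasted 24 h; gain or loss of signal scored against DMSO.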

[10] = ATG_E_Box_CIS: Attagene CIS-FACTORIAL HepG2 Assay for human Enhancer Box (E-box) (AID 2282936); conditions: HepG2 E-box cis-reporter transcription, actives raise or lower the signal
Summary of the method: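 Fluorescent reporter fragments separated by capillary electrophoresis gave the signal; mRNA came from HepG2 cells transfected with cis-element reporters and treated 24 h. Curves fitted bidirectionally relative to DMSO controls.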

[11] = ATG_M_61_CIS: Attagene CIS-FACTORIAL HepG2 Assay for M61 Transcription Factor (Internal Marker) (AID 2282937); conditions: HepG2 Attagene CIS-FACTORIAL M61 internal marker reporter; actives raise or lower the signal
Summary of the method: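 Background-control endpoint: HepG2 cells with cis-regulated reporter constructs, 24 h exposure, reporter mRNA detected via fluorescent primer extension and capillary electrophoresis; values from bidirectional fitting with DMSO baseline.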

[12] = ATG_EGR_CIS: Attagene CIS-FACTORIAL HepG2 Assay for human Early Growth Response 1 (EGR1) (AID 2282938); conditions: HepG2 Attagene CIS-FACTORIAL EGR reporter mRNA; actives raise or lower the signal
Summary of the method: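 Endpoint derived by bidirectional fitting versus DMSO vehicle. Method: cis-promoter reporter units transfected into HepG2, 24 h dosing, RNA isolation, RT-PCR with 6-FAM primer extension and HpaI digestion, then capillary electrophoresis fluorescence detection.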

[13] = ATG_M_19_CIS: Attagene CIS-FACTORIAL HepG2 Assay for M19 Transcription Factor (Internal Marker) (AID 2282939); conditions: HepG2 Attagene CIS-FACTORIAL M19 internal marker reporter; actives raise or lower the signal
Summary of the method: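 Chemical-treated HepG2 (24 h) with MRTU constructs; reporter transcripts detected by fluorescent RT-PCR fragment analysis on capillary electrophoresis. Internal background marker, DMSO as baseline.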

[14] = ATG_Ets_CIS: Attagene CIS-FACTORIAL HepG2 Assay for human Erythroblast Transformation Specific (ETS) (AID 2282941); conditions: HepG2 ETS cis-reporter transcription, actives raise or lower the signal
Summary of the method: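 RT-PCR/capillary electrophoresis fluorescence read-out of reporter mRNA; HepG2 transient multi-reporter transfection; 24 h compound exposure; gain or loss of signal fitted bidirectionally relative to DMSO.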

[15] = molecular target: Hepatocyte nuclear factor 3-beta (Homo sapiens) (UniProt Q9Y261); assay: ATG_FoxA2_CIS: Attagene CIS-FACTORIAL HepG2 Assay for human Forkhead box A2 (FOXA2) (AID 2282942); conditions: HepG2 cis-reporter transcription factor activity, 24 h; actives raise or lower the signal
Summary of the method: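 Measured: reporter mRNA induction or loss in HepG2 transiently carrying multiple cis-regulated reporter units, 24 h after dosing. Quantified by RT-PCR plus capillary electrophoresis, normalised to DMSO.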

[16] = ATG_FoxO_CIS: Attagene CIS-FACTORIAL HepG2 Assay for human Forkhead box O (FoxO) (AID 2282943); conditions: HepG2 Attagene cis-reporter, FoxO element, mRNA; actives raise or lower the signal
Summary of the method: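 Endogenous transcription factor activity read from multiplexed cis-promoter reporter transcripts in transiently transfected HepG2, 24 h after dosing. Reporter RNA measured via RT-PCR plus capillary electrophoresis of FAM-labeled products; gain or loss relative to DMSO.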

[17] = ATG_GATA_CIS: Attagene CIS-FACTORIAL HepG2 Assay for human GATA Binding Protein (AID 2282944); conditions: HepG2 GATA cis-element reporter, Attagene multiplex mRNA; actives raise or lower the signal
Summary of the method: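 Transfected cis-reporter HepG2 cells were treated with chemicals for 24 hours. Total RNA was then converted to cDNA, amplified with reporter-specific primers and analysed by fluorescent capillary electrophoresis, using DMSO-treated wells as baseline.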

[18] = ATG_GLI_CIS: Attagene CIS-FACTORIAL HepG2 Assay for human Zinc Finger Protein GLI1 (AID 2282945); conditions: HepG2, Attagene cis-factorial reporter mRNA, GLI element; actives raise or lower the signal
Summary of the method: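 Bidirectional curve fits relative to DMSO, using reporter mRNA levels from RT-PCR plus capillary electrophoresis. Cells were HepG2 transiently carrying cis-regulated reporter constructs, harvested 24 h after dosing.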

[19] = molecular target: Transcription factor E2F1 (Homo sapiens) (UniProt Q01094); assay: ATG_E2F_CIS: Attagene CIS-FACTORIAL HepG2 Assay for human E2F Transcription Factor 1 (AID 2282935); conditions: HepG2 Attagene cis-reporter, E2F reporter RNA transcripts; actives raise or lower the signal
Summary of the method: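 Fluorescent RT-PCR products, digested with HpaI for 2 h at 37 C, are separated by capillary electrophoresis. Source RNA comes from transfected HepG2 cultures treated for 24 h.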

[20] = ATG_ERE_CIS: Attagene CIS-FACTORIAL HepG2 Assay for Estrogen Response Element (ERE) (AID 2282940); conditions: HepG2 ERE cis-reporter, Attagene RNA transcript; actives raise or lower the signal
Summary of the method: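 Human liver cells (HepG2) bearing transiently transfected, promoter-regulated reporter units were exposed 24 h. Reporter mRNA induction was detected by capillary electrophoresis of labelled RT-PCR products and fitted bidirectionally to DMSO.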

Measured: AC50

Chain of Hepatocyte nuclear factor 3-beta (Homo sapiens) (Q9Y261 whole entry, looked up): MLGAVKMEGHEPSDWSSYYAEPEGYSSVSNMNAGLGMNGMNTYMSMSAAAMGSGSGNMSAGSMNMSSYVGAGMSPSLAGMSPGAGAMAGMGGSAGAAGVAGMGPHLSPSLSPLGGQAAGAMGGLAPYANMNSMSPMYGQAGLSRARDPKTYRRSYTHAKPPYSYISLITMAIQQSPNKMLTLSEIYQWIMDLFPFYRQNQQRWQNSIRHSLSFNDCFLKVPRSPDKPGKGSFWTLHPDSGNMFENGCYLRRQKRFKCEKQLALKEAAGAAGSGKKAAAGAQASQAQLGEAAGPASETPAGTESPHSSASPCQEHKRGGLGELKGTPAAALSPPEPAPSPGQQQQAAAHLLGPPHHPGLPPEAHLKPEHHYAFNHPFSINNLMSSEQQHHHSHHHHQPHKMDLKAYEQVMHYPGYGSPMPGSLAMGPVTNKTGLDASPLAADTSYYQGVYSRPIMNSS
Chain of Transcription factor E2F1 (Homo sapiens) (Q01094 whole entry, looked up): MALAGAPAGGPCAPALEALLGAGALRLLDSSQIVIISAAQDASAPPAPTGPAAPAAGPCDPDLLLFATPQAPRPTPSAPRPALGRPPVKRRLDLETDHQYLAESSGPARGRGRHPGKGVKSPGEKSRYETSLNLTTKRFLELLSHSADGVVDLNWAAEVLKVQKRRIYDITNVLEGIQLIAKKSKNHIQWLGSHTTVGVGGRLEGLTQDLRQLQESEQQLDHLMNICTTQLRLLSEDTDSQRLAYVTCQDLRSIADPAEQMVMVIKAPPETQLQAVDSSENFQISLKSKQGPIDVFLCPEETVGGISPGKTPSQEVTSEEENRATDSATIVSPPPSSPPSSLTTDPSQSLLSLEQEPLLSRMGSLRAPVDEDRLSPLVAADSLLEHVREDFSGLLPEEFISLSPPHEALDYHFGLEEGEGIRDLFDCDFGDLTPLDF
Chain of CCAAT/enhancer-binding protein beta (Homo sapiens) (P17676 whole entry, looked up, the tested form may be a part): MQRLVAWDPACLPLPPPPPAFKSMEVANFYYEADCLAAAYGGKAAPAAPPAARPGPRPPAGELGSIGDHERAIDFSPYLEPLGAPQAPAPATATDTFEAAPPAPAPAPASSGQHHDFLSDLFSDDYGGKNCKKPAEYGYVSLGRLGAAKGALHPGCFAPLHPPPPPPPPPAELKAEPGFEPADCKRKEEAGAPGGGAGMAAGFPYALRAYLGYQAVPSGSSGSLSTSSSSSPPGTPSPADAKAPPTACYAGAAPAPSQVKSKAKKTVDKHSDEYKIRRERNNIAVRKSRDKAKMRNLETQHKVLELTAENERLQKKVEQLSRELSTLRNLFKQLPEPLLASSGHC
Chain of Aryl hydrocarbon receptor (Homo sapiens) (P35869 whole entry, looked up): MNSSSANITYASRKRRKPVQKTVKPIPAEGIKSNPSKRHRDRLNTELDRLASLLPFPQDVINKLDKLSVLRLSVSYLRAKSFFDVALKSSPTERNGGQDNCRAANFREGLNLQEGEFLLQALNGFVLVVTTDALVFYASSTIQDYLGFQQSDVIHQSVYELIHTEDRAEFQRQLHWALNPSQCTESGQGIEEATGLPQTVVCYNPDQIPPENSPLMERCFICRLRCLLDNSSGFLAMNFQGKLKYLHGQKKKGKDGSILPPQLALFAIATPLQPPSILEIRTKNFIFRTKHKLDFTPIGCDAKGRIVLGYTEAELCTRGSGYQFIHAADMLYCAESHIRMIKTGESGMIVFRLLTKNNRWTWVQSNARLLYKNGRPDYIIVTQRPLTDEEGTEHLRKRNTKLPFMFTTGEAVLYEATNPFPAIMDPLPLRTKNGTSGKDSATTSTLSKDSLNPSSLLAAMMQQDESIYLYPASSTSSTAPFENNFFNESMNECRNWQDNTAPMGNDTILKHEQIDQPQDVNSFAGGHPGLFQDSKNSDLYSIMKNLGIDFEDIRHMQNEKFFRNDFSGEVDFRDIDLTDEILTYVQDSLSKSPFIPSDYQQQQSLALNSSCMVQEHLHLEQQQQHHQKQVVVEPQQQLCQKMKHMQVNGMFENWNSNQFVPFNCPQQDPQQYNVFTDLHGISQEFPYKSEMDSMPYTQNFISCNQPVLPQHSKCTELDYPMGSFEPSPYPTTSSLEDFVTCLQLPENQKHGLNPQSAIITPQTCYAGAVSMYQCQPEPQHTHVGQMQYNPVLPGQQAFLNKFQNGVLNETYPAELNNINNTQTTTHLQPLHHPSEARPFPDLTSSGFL
Chain of Retinoic acid receptor alpha (Homo sapiens) (P10276 whole entry, looked up): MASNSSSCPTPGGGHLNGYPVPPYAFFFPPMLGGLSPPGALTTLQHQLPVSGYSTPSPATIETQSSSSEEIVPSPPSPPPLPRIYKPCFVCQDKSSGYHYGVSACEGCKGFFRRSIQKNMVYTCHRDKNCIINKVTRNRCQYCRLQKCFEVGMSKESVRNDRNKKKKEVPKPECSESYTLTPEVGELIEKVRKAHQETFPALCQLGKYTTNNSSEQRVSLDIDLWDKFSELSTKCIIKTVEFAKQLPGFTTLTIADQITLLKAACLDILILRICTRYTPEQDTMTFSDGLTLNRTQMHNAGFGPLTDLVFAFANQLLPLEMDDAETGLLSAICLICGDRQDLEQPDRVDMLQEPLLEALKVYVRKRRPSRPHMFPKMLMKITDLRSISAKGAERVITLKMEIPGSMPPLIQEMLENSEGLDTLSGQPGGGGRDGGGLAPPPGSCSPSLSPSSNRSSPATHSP

OCCc1ccccc1
not listed: [19] | [20]
inactive: all other assays above

OCc1ccc(Cl)cc1Cl
not listed: [9] | [20]
inactive: all other assays above

O=C(O)c1ccc(O)cc1
not listed: [19] | [20]
inactive: all other assays above

C=C(C)C(=O)OCCOCCOCCOCCOC(=O)C(=C)C
not listed: [9] | [20]
inactive: all other assays above

C=CC(C)(O)CCC=C(C)C (centres undefined)
not listed: [9] | [20]
inactive: all other assays above

CS(=O)(=O)OCCCCOS(C)(=O)=O
active: [5] 63.6 µM
not listed: [9]
inactive: all other assays above

C=CC(=O)OCCC#N
active: [3] 100 µM | [4] 40.5 µM | [7] 21.6 µM | [8] 26.7 µM | [12] 82.6 µM | [14] 35.9 µM | [16] 100 µM | [18] 145 µM
not listed: [9] | [20]
inactive: all other assays above

CCN(CC)C(=O)N(CC)CC
not listed: [19] | [20]
inactive: all other assays above

CC=Cc1ccc(OC)c(OC)c1
not listed: [9] | [20]
inactive: all other assays above

CCCCCCOC(=O)C(C)C
not listed: [9] | [20]
inactive: all other assays above

CCCCOCC
not listed: [9] | [20]
inactive: all other assays above

CC/C=C\CC/C=C/CO
not listed: [9] | [19] | [20]
inactive: all other assays above

CC(C)c1ccccc1O
not listed: [5] | [20]
inactive: all other assays above

Brc1ccc(Br)c(Br)c1
not listed: [4]
inactive: all other assays above

COC(=O)c1ccc(C)cc1C1=NC(C)(C(C)C)C(=O)N1 (centres undefined) (tested in a mixture with another compound)
not listed: [5] | [10] | [20]
inactive: all other assays above

C=C(C#N)C(=O)OCC
active: [2] 154 µM | [4] 158 µM
not listed: [5] | [17] | [20]
inactive: all other assays above

OCCCCC(O)CO (centres undefined)
not listed: [5] | [20]
inactive: all other assays above

N#Cc1ccc(CC(=O)c2cccc(C(F)(F)F)c2)cc1
active: [8] 128 µM | [10] 170 µM
not listed: [5] | [20]
inactive: all other assays above

CCCCCCOCCOCCO
not listed: [5] | [11] | [20]
inactive: all other assays above

O=C1NC2NC(=O)NC2N1 (centres undefined)
not listed: [5] | [17] | [19] | [20]
inactive: all other assays above

[O-]n1ccccc1=S.[O-]n1ccccc1=S.[Zn+2]
not listed: [9] | [10] | [20]
inactive: all other assays above

CC(C)CCCCCCc1ccc(OCCOCCO)cc1
not listed: [5]
inactive: all other assays above

CCCCC(CC)(CO)CO
not listed: [5] | [20]
inactive: all other assays above

COC(=O)c1ccc([N+](=O)[O-])cc1
not listed: [5] | [11] | [20]
inactive: all other assays above

CCOC(=O)c1ccc(N)cc1
not listed: [5] | [20]
inactive: all other assays above

COCCOC(=O)c1ccccc1C(=O)OCCOC
not listed: [9] | [10] | [14] | [20]
inactive: all other assays above

O=C(O)CCCCCCCCCCCC(=O)O
not listed: [5] | [20]
inactive: all other assays above

CC(C)NCC(O)COc1ccc(CC(N)=O)cc1 (centres undefined)
not listed: [5]
inactive: all other assays above

CC/C=C\CCOC(=O)CC
not listed: [5] | [9] | [11] | [20]
inactive: all other assays above

Reference: PubChem BioAssay (EPA / NIEHS)
